# The source made the active and inactive calls.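 Rule for the calls: active = glucocerebrosidase enzyme activity raised in patient cells of every tested mutation; inactive = no rise in glucocerebrosidase activity for any mutation.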
# Target: Lysosomal acid glucosylceramidase (Homo sapiens) (UniProt P04062)
# Test: Extended Characterization of Activators of N370S glucocerebrosidase as a Potential Chaperone Treatment of Gaucher Disease: Quantification of GCase activity
# Conditions: Gaucher patient macrophages, GCase 4MU fluorescence
# Text: Glucocerebrosidase (GCase) catalyzes the hydrolysis of beta-glucocerebroside to glucose and ceramide in lysosomes. Mutations in the glucocerebrosidase gene result in Gaucher disease, an autosomal recessive lysosomal storage disorder. Many of the mutations encountered in patients with Gaucher disease are missense alterations that may cause misfolding, decreased stability and/or mistrafficking of this lysosomal protein. […] These inhibitors include iminosugar analogs and other inhibitors that were discovered as part of previous work. However, the enhancement of enzyme activity by the chaperone action of an enzyme inhibitor must be balanced against the direct inhibition of the enzyme. […] In this extended characterization of our probe, we have further characterized the activity of ML198 in patient-derived cellular models of Gaucher disease. In Gaucher-derived macrophages from 17 patients, with 4 separate mutation, we quantified GCase activity using a fluorescence read-out. NIH Chemical Genomics Center [NCGC] NIH Molecular Libraries Probe Production Centers Network [MLPCN] […]
# Treated cells were cultured in black 96-well plates. After adding 100 µl assay buffer (200 mM sodium acetate (pH4), 5 mM 4MU-betaGlu and protease inhibitor cocktail (Sigma), cells were incubated for 1 hr at 37 degrees C. The reaction was halted using a stop solution (1 M NaOH and 1 M Glycine) and fluorescence measured.
# Lysosomal acid glucosylceramidase (Homo sapiens), sequence (P04062 40-536 N409S): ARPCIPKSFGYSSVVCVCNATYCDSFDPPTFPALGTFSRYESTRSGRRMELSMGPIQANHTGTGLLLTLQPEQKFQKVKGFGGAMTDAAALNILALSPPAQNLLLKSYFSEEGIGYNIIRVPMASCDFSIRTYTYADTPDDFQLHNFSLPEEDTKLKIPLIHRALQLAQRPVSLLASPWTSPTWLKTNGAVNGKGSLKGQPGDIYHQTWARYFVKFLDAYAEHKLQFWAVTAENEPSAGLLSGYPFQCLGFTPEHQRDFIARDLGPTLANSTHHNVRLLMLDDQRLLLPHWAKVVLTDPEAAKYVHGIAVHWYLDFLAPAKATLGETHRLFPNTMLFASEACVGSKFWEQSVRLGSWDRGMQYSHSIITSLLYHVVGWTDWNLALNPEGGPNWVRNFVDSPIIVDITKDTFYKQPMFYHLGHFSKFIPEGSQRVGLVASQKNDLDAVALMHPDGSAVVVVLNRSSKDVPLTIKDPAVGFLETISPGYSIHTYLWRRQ
row,SMILES,outcome
1,C#Cc1ccc(NC(=O)c2cnn3c(C)cc(C)nc23)cc1,active; increased

# Source: PubChem BioAssay AID652095 (National Center for Advancing Translational Sciences (NCATS), 2013)
